Measured values: a collection of fitness landscapes (doi:10.1126/science.1257360)
Over roughly 140,000 sequences, “enrichment ratio after two sorts for PhoP signalling” has its median near 0; the highest 2% begin near 11. This excerpt belongs to a sample that is enriched for the highest values.

B1: PhoQ; a variant is named by its letters at X, in order, P23837 (parent)
chain: MKKLLRLFFPLSLRVRFLLATAAVVLVLSLAYGMVALIGYSVSFDKTTFRLLRGESNLFYTLAKWENNKLHVELPENIDKQSPTMTLIYDENGQLLWAQRDVPWLMKMIQPDWLKSNGFHEIEADVNDTSLLLSGDHSIQQQLQEVREDDDDAEMTHSVAVNVYPATSRMPKLTIVVVDTIPVELKSSYMVWSWFIYVLSANLLLVIPLLWVAAWWSLRPIEALAKEVRELEEHNRELLNPATTRELTSLVRNLNRLLKSERERYDKYRTTLTDLTHSLKTPLXXLQXXLRSLRSEKMSVSDAEPVMLEQISRISQQIGYYLHRASMRGGTLLSRELHPVAPLLDNLTSALNKVYQRKGVNISLDISPEISFVGEQNDFVEVMGNVLDNACKYCLEFVEISARQTDEHLYIVVEDDGPGIPLSKREVIFDRGQRVDTLRPGQGVGLAVAREITEQYEGKIVAGESMLGGARMEVIFGRQHSAPKDE

Variants of: B1
Assay: enrichment ratio after two sorts for PhoP signalling (ratio (wild type AVST 3.29)); higher = more functional
Conditions: with PhoP (E. coli)

Variant | enrichment ratio
DPLR | ≤ 0.25
SCTD | ≤ 0.25
SCTC | 7.94
SCTS | 14.9
SCTA | 12.7
SCTH | 9.21
SCTK | 7.2
LRRQ | ≤ 0.25
NIGG | ≤ 0.25
LVAY | ≤ 0.25
HFFS | ≤ 0.25
PHFW | ≤ 0.25
STAF | 7.65
SRAF | ≤ 0.25
WIAF | ≤ 0.25
SCAF | 16.3
KCAF | ≤ 0.25
MCAF | 32.1
MMAF | 13
KMAF | ≤ 0.25
MKAF | ≤ 0.25
MIAF | 14
MSAF | 3.4
MAAF | ≤ 0.25
LHIP | ≤ 0.25

Variant | enrichment ratio
RPYE | ≤ 0.25
AWSD | ≤ 0.25
WEIC | ≤ 0.25
FTRG | ≤ 0.25
AQMD | ≤ 0.25
LIFC | ≤ 0.25
PKNW | ≤ 0.25
FRIG | ≤ 0.25
LEYC | 4.32
WRGG | ≤ 0.25
TYCE | ≤ 0.25
TYCI | ≤ 0.25
TYCA | 12.1
TYHG | ≤ 0.25
TYMG | 14.3
TYVG | 0.756
FWCS | 1.37
HQAE | ≤ 0.25
APEP | ≤ 0.25
AHCL | 9.7
VCCY | ≤ 0.25
ACCK | 12.8
ACFH | ≤ 0.25
KCCY | ≤ 0.25
ACCC | 34.1

Variant | enrichment ratio
ACCS | 2.23
ACCI | 26.9
KCCC | ≤ 0.25
ACCA | 7.21
ACCY | 19.6
YDTQ | ≤ 0.25
GRPL | ≤ 0.25
KEDR | ≤ 0.25
FEMC | 10.8
IQYT | ≤ 0.25
DHLG | ≤ 0.25
NLYQ | ≤ 0.25
MPYA | ≤ 0.25
ACCE | ≤ 0.25
ACCM | 14.9
ACNK | ≤ 0.25
ACCV | 8.87
ACCG | 25.4
PCQA | ≤ 0.25
HATN | ≤ 0.25
NYIP | ≤ 0.25
TAAI | 7.96
TACA | 8.47
TACF | 18.8
TACL | 11.4

Variant | enrichment ratio
KACL | ≤ 0.25
NACL | 4.16
KACF | ≤ 0.25
NACF | ≤ 0.25
TAMD | 6.3
TACS | 14.1
TACI | 22.6
TACE | ≤ 0.25
WKNR | ≤ 0.25
VKRR | ≤ 0.25
DLFL | ≤ 0.25
DTVY | ≤ 0.25
GNTN | ≤ 0.25
FYCC | ≤ 0.25
AHHD | ≤ 0.25
RGHL | 0.34
VRKH | ≤ 0.25
YACQ | ≤ 0.25
TAQP | ≤ 0.25
TACC | 13.6
KACC | ≤ 0.25
TACQ | 15
TACR | 14.8
TAKR | ≤ 0.25
TADH | 4.03

Variant | enrichment ratio
NACR | ≤ 0.25
WVLV | ≤ 0.25
EKCV | ≤ 0.25
QQYK | ≤ 0.25
RYKI | ≤ 0.25
WKHA | ≤ 0.25
HFSC | ≤ 0.25
VSFV | 0.649
WDSR | ≤ 0.25
TKCD | 21.6
ANCD | 0.285
AQCD | 42.7
IQCD | ≤ 0.25
SLCD | 17.9
KKCD | ≤ 0.25
TQCD | 29.3
AICD | 5.13
WLCD | ≤ 0.25
PLCD | ≤ 0.25
NQCD | ≤ 0.25
AKCD | 0.285
FDEE | ≤ 0.25
LLLK | ≤ 0.25
IWDM | ≤ 0.25
WDSH | ≤ 0.25

Variant | enrichment ratio
HNFP | ≤ 0.25
PDHT | ≤ 0.25
MHPL | ≤ 0.25
KHNC | ≤ 0.25
AWVP | ≤ 0.25
NDNL | ≤ 0.25
SNCD | 16.4
STCD | 6.22
VCCD | ≤ 0.25
SCCD | 16.2
SPCD | ≤ 0.25
SQCD | 11.4
KCCD | ≤ 0.25
KYCD | ≤ 0.25
FQCD | ≤ 0.25
GQTA | ≤ 0.25
QQPV | ≤ 0.25
TPAE | ≤ 0.25
VMCM | ≤ 0.25
QQDM | ≤ 0.25
SEES | 6.49
LFRE | ≤ 0.25
EYQC | ≤ 0.25
FVCF | 12
PVCF | ≤ 0.25

Variant | enrichment ratio
GNCF | 6.9
GVCF | 25
NVCF | ≤ 0.25
MVCF | 5.97
KKRY | ≤ 0.25
LMRK | ≤ 0.25
KFQK | ≤ 0.25
KDWW | ≤ 0.25
TEYV | 4.31
MEIG | 8.35
TEMD | 1.58
TEIG | 18.6
TEMS | 11.4
TEMV | 20.2
TEEV | ≤ 0.25
TEMR | 12.2
TEGR | ≤ 0.25
NEIG | ≤ 0.25
TEMW | ≤ 0.25
HRMR | ≤ 0.25
VAVY | ≤ 0.25
IKRV | ≤ 0.25
WDMR | ≤ 0.25
RSTE | ≤ 0.25
RVPP | ≤ 0.25

Variant | enrichment ratio
KQPC | ≤ 0.25
EFMI | ≤ 0.25
QNHE | ≤ 0.25
HRLN | ≤ 0.25
REIC | ≤ 0.25
VPQL | ≤ 0.25
TEGV | 12.6
TEMG | 19.1
KSWV | ≤ 0.25
TEMK | 32.5
TEWV | 18.4
KRMK | ≤ 0.25
TEGG | 5.71
NRMK | ≤ 0.25
TEVG | 10.9
TGGV | 4.98
HPWV | ≤ 0.25
TEHV | 10.3
GQIN | ≤ 0.25
NEIF | ≤ 0.25
